Measured potencies and affinities stand elsewhere.
Test system: Klebsiella pneumoniae
Conditions: Concentration 32 ug.mL-1; ASSAY_TEST Inhibition of Bacterial Growth; detection method Absorption (OD600); MEDIA CAMHB; plate type 384well; NBS; CORNING #3640; time 18 hr

| Compound | Inhibition [%] |
| --- | --- |
| COc1ccc2c(c1)cc(C(=O)Nc1ccccc1)n2C | 8.32 |
| COc1nc(N)c(C#N)c(-c2ccccc2)c1C#N | 5.51 |
| Nc1c2c(nc3c1C(c1ccc(Cl)c(Cl)c1)c1ccc4ccccc4c1O3)CCCC2 (configuration not stated) | -10.24 |
| COC(=O)C(NC(=O)c1ccccc1)=C(C)c1ccccc1 | 19.09 |
| CC1=NC(=Cc2ccccc2)C(=O)S1 | 11 |
| NNC(=O)Cc1c[nH]c2ccccc12 | 17.86 |
| CC1=NC(=Cc2ccc([N+](=O)[O-])cc2)C(=O)O1 | -0.23 |
| COc1ccc(C2C(C#N)=C(N)Oc3c2ccc2ccccc32)cc1 (configuration not stated) | 9.52 |
| Cc1ccc(-c2c(C#N)c(N)nc3c2S(=O)(=O)OC3(C)C)cc1 | 10.18 |
| COc1nc(NC(C)=O)c(C#N)c(-c2ccccc2)c1C#N | 12.51 |
| COC(=O)C1CCN(Cc2ccccc2)CC1 | 4.25 |
| COc1nc2ccc(C)cc2cc1C=O | -5.34 |
| N#Cc1c(N)nc(NCCC2CCN(Cc3ccccc3)CC2)c(C#N)c1-c1ccccc1 | 5.9 |
| Cn1cc(/C=C2\NC(=S)NC2=O)c2ccccc21 | 6.37 |
| CC1CC(=O)Nc2c1c(Cl)nc1nc3c(c(N)c21)CCCC3 (configuration not stated) | 13.46 |
| N#CC1(Br)C(=NBr)Oc2ccc3ccccc3c2C1c1ccc([N+](=O)[O-])cc1 (configuration not stated) | -0.48 |
| COc1ccc(-c2cc(-c3cc4ccc(OC)cc4nc3Cl)cc(=O)[nH]2)cc1 | 4.32 |
| O=C(N[C@H]1CC[C@H](O)CC1)c1ccccc1 | 10.98 |
| COc1ccc2c(c1)cc(CNc1ccccc1)n2C | 12.88 |
| Nc1c2c(nc3c1C(c1ccc([N+](=O)[O-])cc1)c1c(ccc4ccccc14)O3)CCCC2 (configuration not stated) | 9.13 |
| CCOC(=O)C1=C(C)OC(N)=C(C#N)C1c1ccc(OC)cc1 (configuration not stated) | 14.63 |
| C#CCN(C)c1nc(Cl)c(C#N)c(-c2ccccc2)c1C#N | 7.31 |

Test system: Candida albicans
Conditions: 32 ug/mL

| Compound | Inhibition [%] |
| --- | --- |
| O=C(Cc1c[nH]c2ccccc12)NN=Cc1ccccc1 | -0.87 |
| CS(=O)(=O)O[C@H]1CC[C@H](OS(C)(=O)=O)CC1 | 3.52 |
| Cc1ccc(S(=O)(=O)N[C@H]2CC[C@H](O)CC2)cc1 | 0.9 |
| O=C(O)/C(=C\c1ccccc1)NC(=O)c1ccccc1 | 1.39 |
| C#CCNc1ncccn1 | 2.79 |
| CCOC(=O)C1=C(C)OC(N)=C(C#N)C1c1cccs1 (configuration not stated) | 0.39 |
| CCOC(=O)C1=C(C)Nc2nc3c(c(N)c2C1c1ccc([N+](=O)[O-])cc1)CCCC3.Cl (configuration not stated) | 1.72 |
| COc1nc2ccccc2cc1C=O | 6.13 |
| COc1ccc(C=C2N=C(c3ccccc3)SC2=O)cc1 | 0.65 |
| Cc1n[nH]c2c1C(c1ccc([N+](=O)[O-])cc1)C(C#N)=C(N)O2 (configuration not stated) | 3.15 |
| Nc1c2c(nc3c1C(c1ccccc1)c1ccc4ccccc4c1O3)CCCC2 (configuration not stated) | 0.57 |
| N#Cc1c(Cl)nc(Sc2ccccc2)c(C#N)c1-c1ccccc1 | 2.71 |
| CCOC(=O)C1=C(C)OC(N)=C(C#N)C1c1cccnc1 (configuration not stated) | 0.38 |
| COc1ccc2c(c1)cc(CN(C)Cc1cn(Cc3ccccc3)nn1)n2C | 2.23 |
| Cn1c(C(=O)O)cc2cc(OCCCC3CCN(Cc4ccccc4)CC3)ccc21 | 6.79 |
| O=Cc1c[nH]c2ccccc12 [3-FORMYLINDOLE] | 1.76 |
| CCOC(=O)c1c(C)nc(N)c(C#N)c1-c1cccs1 | 2.63 |
| Br.C#CCNCC | 3.14 |
| COc1ccc2c(c1)cc(C(=O)Nc1ccccc1)n2C | 2.05 |
| COc1nc(N)c(C#N)c(-c2ccccc2)c1C#N | 1.23 |

| Compound | Inhibition [%] |
| --- | --- |
| Nc1c2c(nc3c1C(c1ccc(Cl)c(Cl)c1)c1ccc4ccccc4c1O3)CCCC2 (configuration not stated) | 4.63 |
| COC(=O)C(NC(=O)c1ccccc1)=C(C)c1ccccc1 | -0.01 |
| CC1=NC(=Cc2ccccc2)C(=O)S1 | 0.37 |
| NNC(=O)Cc1c[nH]c2ccccc12 | 3.51 |
| CC1=NC(=Cc2ccc([N+](=O)[O-])cc2)C(=O)O1 | -0.54 |
| COc1ccc(C2C(C#N)=C(N)Oc3c2ccc2ccccc32)cc1 (configuration not stated) | 1.55 |
| Cc1ccc(-c2c(C#N)c(N)nc3c2S(=O)(=O)OC3(C)C)cc1 | 1.92 |
| COc1nc(NC(C)=O)c(C#N)c(-c2ccccc2)c1C#N | 2.3 |
| COC(=O)C1CCN(Cc2ccccc2)CC1 | 4.82 |
| COc1nc2ccc(C)cc2cc1C=O | 5.7 |
| N#Cc1c(N)nc(NCCC2CCN(Cc3ccccc3)CC2)c(C#N)c1-c1ccccc1 | 4.31 |
| Cn1cc(/C=C2\NC(=S)NC2=O)c2ccccc21 | -0.01 |
| CC1CC(=O)Nc2c1c(Cl)nc1nc3c(c(N)c21)CCCC3 (configuration not stated) | 3.48 |
| N#CC1(Br)C(=NBr)Oc2ccc3ccccc3c2C1c1ccc([N+](=O)[O-])cc1 (configuration not stated) | 2.19 |
| COc1ccc(-c2cc(-c3cc4ccc(OC)cc4nc3Cl)cc(=O)[nH]2)cc1 | -0.61 |
| O=C(N[C@H]1CC[C@H](O)CC1)c1ccccc1 | 2.54 |
| COc1ccc2c(c1)cc(CNc1ccccc1)n2C | 1.07 |
| Nc1c2c(nc3c1C(c1ccc([N+](=O)[O-])cc1)c1c(ccc4ccccc14)O3)CCCC2 (configuration not stated) | 1.59 |
| CCOC(=O)C1=C(C)OC(N)=C(C#N)C1c1ccc(OC)cc1 (configuration not stated) | 2.59 |
| C#CCN(C)c1nc(Cl)c(C#N)c(-c2ccccc2)c1C#N | 11.2 |

Source: ChEMBL document CHEMBL4513135, “CO-ADD screening of IQOG CSIS (Spain) compounds”
